# Source: PubChem BioAssay
# Hits are enriched below; roughly 7.3% of the tested compounds scored in any of these assays.
# ELG1 genotoxic = qHTS screen for small molecules that induce genotoxicity in human embryonic kidney (HEK293T) cells expressing luciferase-tagged ELG1. HEK293T ELG1-luciferase reporter, luminescence, 16 h. Potency, µM (titrated, usually from 46 µM), usual class: activators. 330,000 tested, 1.3% active. AID 504466, 2011; note: nearly all actives have a fitted effect of over 60% in size
#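 Screening used a luciferase reporter fused to human ELG1 in HEK293T cells. Luminescence was read on a CCD plate imager after 16 hr exposure and 30 min ONE-Glo incubation.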
# Rab9 promoter act = qHTS Assay for Rab9 Promoter Activators; Huh7 Rab9 promoter-luciferase reporter, luminescence, 24 h; Potency, µM (doses to about 9.22 µM), hits mostly activators; 320,000 tested, 2.8% active; AID 485297, 2010; note: nearly all actives have a fitted effect of over 60% in size
#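 Promoter activation is measured as luciferase luminescence in Huh7 cells stably transfected with a Rab9 promoter–luciferase construct, following 24 h compound exposure at 37 °C and 10 min reagent incubation at ambient temperature.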
# KinaseGlo FLuc = Counterscreen for Luciferase (Kinase-Glo TM) Inhibition; Kinase-Glo luciferase, ATP luminescence, 8 min; AID 1379, 2008; 200,000 tested, 0.28% active; Potency, µM (highest dose often 38.3 µM), most hits filed as inhibitors; Luciferin 4-monooxygenase (Photuris pensylvanica), Q27757; note: nearly all actives have a fitted effect of over 60% in size
#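 Inhibition of Kinase-Glo luciferase light generation was assessed at 10 uM ATP in pH 7.2 imidazole buffer, with luminescence measured after eight minutes at ambient temperature.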
# FLuc modulator = qHTS profiling assay for firefly luciferase inhibitor/activator using purifed enzyme and Km concentrations of substrates (counterscreen for miR-21 project). Luciferin 4-monooxygenase (Photinus pyralis), P08659. purified FLuc, Km substrates, luminescence inhibition. Potency, µM (top dose mostly 57.5 µM), hits mostly inhibitors. 360,000 tested, 6.9% active; note: nearly all actives have a fitted effect of over 55% in size
# Target sequence (P08659 whole entry, looked up): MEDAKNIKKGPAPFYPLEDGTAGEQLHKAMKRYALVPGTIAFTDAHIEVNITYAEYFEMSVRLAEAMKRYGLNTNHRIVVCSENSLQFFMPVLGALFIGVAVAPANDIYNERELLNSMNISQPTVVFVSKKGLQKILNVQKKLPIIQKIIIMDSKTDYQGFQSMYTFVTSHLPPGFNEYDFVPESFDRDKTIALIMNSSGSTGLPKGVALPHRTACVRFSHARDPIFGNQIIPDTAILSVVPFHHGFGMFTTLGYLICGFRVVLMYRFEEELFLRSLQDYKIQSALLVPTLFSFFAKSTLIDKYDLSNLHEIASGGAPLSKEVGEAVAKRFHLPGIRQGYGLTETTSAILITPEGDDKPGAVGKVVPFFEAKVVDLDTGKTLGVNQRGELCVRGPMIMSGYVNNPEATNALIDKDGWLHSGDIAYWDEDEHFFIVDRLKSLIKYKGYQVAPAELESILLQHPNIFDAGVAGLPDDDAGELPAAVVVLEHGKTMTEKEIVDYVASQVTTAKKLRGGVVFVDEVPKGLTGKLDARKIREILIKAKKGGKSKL
#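 Purified P. pyralis luciferase, 10 nM final, with Km-level 10 uM D-luciferin and 10 uM ATP in 50 mM Tris acetate pH 7.5, 10 mM Mg acetate, 0.01% Tween-20, 0.05% BSA; 6-point qHTS titration about 60 µM downward; luminescence read.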
# SMN2 splice enh = qHTS Assay for Enhancers of SMN2 Splice Variant Expression; Potency, µM (titrated, usually from 46.1 µM), actives largely listed as activators; 210,000 tested, 2.8% active; AID 1458, 2008; HEK293 SMN2-luciferase splicing reporter, luminescence, 30-36 h; note: nearly all actives have a fitted effect of over 55% in size
#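 HEK293 cells carry an SMN2 minigene-luciferase reporter in which exon 7 inclusion puts luciferase in frame. Cells were seeded at 2000 cells/well, attached for 10-12 hours, then exposed to compounds for 30-36 hours at 37C before ONE-Glo luminescence.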
# NPC1 promoter act = qHTS Assay for NPC1 Promoter Activators | AID 485313, 2010 | 320,000 tested, 2.4% active | Huh7 NPC1 promoter luciferase reporter, 24 h | Potency, µM (doses to about 9.22 µM), most hits filed as activators; note: nearly all actives have a fitted effect of over 60% in size
#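 Readout is luciferase luminescence, reflecting NPC1 promoter activation in stably transfected Huh7 cells after 24 h compound exposure at 37 °C in reduced-serum medium with 10% FBS.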
# A number is an active result; i = inactive; ? = inconclusive; nt = no result given; [ ] = remark or other dose. Calls come from the whole dose curve; as a rule, active = well fitted curve in the direction sought with a large enough effect; inconclusive = small, poorly fitted or top-dose-only effect, or another doubt; inactive = no such curve, though single readings can be large; an effect the other way counts as inactive or inconclusive.
SMILES,ELG1 genotoxic,Rab9 promoter act,KinaseGlo FLuc,FLuc modulator,SMN2 splice enh,NPC1 promoter act
CC1=C(c2ccc(C)cc2)S(=O)(=O)N(Cc2ccc(C(=O)NCc3cccc(C)c3)cc2)C1=O,nt,nt,nt,i,nt,nt
CNc1ncc(C(=O)c2ccc(-c3ccccc3)cc2)s1,?,2.5µM,nt,3µM,nt,2µM
O=C(OC1Cc2c(O)cc(O)cc2OC1c1cc(O)c(O)c(O)c1-c1c(C2Oc3cc(O)cc(O)c3CC2OC(=O)c2cc(O)c(O)c(O)c2)cc(O)c(O)c1O)c1cc(O)c(O)c(O)c1 (stereo not given),nt,nt,i,nt,i,nt
CCCCCn1c(=N)c(S(=O)(=O)c2ccccc2)cc2c(=O)n3cccc(C)c3nc21,nt,nt,nt,i,i,nt
CCOc1cnc(-c2ccc(OC)cc2)o1,?,?,i,9.53µM,?,2.51µM
O=C(Nc1cccc(C(=O)O)c1)/C(=C\c1ccccc1)NC(=O)c1cccc2ccccc12,i,i,i,21.3µM,nt,i
O=C1CC(c2ccc3c(c2)OCCO3)Oc2ccccc21 (stereo not given),?,2.8µM,nt,21µM,nt,3.2µM
O=C(Nc1ccncc1)c1cc(-c2cccc(Br)c2)nc2ccccc12,i,i,nt,i,nt,i
COc1ccccc1/C=C/C=NC1C(=O)N(c2ccccc2)[N+](C)=C1C (stereo not given),i,i,nt,?,nt,i
S=C(NCc1ccco1)Nc1ccc(Br)cc1Cl,?,?,i,26.9µM,i,i
Sc1ccc2ccccc2c1CNCc1ccccc1,nt,nt,i[7.66 µM],nt,i[9.22 µM],nt
CCOc1ccc(C(=O)Nc2cccc(C(=O)O)c2C)cc1Cl,i,?,i,3.4µM,0.5µM,?
COc1ccc2nc3ccccc3nc2c1,i,2.8µM,i,17µM,11µM,4µM
COc1cccc(C(=O)/C=C/Nc2cc(C)ccc2O)c1,?,i,i,2.7µM,nt,i
CCOC(=O)c1[nH]c(C)c(CCC(=O)Nc2cc(Cl)ccc2C)c1C,nt,nt,nt,i,nt,nt
COc1cccc(-c2nnc(-c3ccco3)o2)c1,?,2.51µM,i,9.53µM,11.2µM,2.51µM
O=[N+]([O-])c1cc(-c2nc(-c3ccccc3)no2)ccc1NC1CCCCC1,nt,nt,nt,i,nt,nt
Cc1c(/C=N/NC(=O)c2ccccc2O)c2ccccn2c1C(=O)c1ccc(F)cc1,i,i,i,13.5µM,i,i
CCOc1ccc(C2=NC(c3ccncc3)=Nc3ccc(C)cc3N2)cc1OCC,nt,nt,nt,i,i,nt
CCN(CC)C(=O)c1sc2c(c1C)c(=O)n(-c1ccccc1)c(=O)n2Cc1c(C)cc(C)cc1C,nt,nt,nt,i,nt,nt
Cc1ccc(C(=O)NC2CCCC2)s1,?,i,nt,i,nt,i
Cc1ccc(C(=O)N2CCc3ccccc32)o1,?,1.58µM,12.6µM,9.53µM,7.94µM,2.24µM
N/C(=N\OC(=O)/C=C/c1ccccc1)c1ccc(Cl)cc1,i,i,nt,?,nt,i
COc1ccccc1NC(=O)Nc1ccc(C)cn1,i,i,nt,?,nt,i
O=C(Nc1ccc2c(c1)Cc1ccccc1-2)c1cccnc1,i,3.2µM,i,6.7µM,nt,?
SMILES,ELG1 genotoxic,Rab9 promoter act,KinaseGlo FLuc,FLuc modulator,SMN2 splice enh,NPC1 promoter act
CC1=C(c2ccc(C)c(C)c2)S(=O)(=O)N=C1N1CCC(C(=O)NCc2ccc(C)o2)CC1,nt,nt,nt,i,nt,nt
O=C(Cc1ccccc1[N+](=O)[O-])NCc1ccc(Cl)cc1,?,?,i,16.9µM,20µM,?
COc1ncccc1-c1nnn(-c2ccc(F)cc2)n1,9.2µM,4µM,nt,5.4µM,nt,2.8µM
Cc1ccc(-n2c(=O)cc(N3CCN(c4ccccc4Cl)CC3)[nH]c2=O)cc1,nt,nt,nt,i,nt,nt
COc1ccc(NC(=O)c2ncn[nH]2)cc1,i,i,i,15µM,i,i
Cc1cc(C)n(-c2nnc3c4ccccc4n(C)c3n2)n1,?,2.5µM,nt,4.8µM,nt,1.4µM
COc1cc(/C=N/NC(=O)c2ccncc2)ccc1OCc1cnc(Cl)s1,i,i,i,i,13µM,i
CCc1ccc(NC(=O)C(=O)NCC(c2cccnc2)N2CCN(Cc3ccccc3)CC2)cc1 (stereo not given),nt,nt,nt,i,nt,nt
O=[N+]([O-])c1ccc(/C=N/Nc2ccccn2)cc1,i,?,nt,i,nt,?
C=CC(=O)CC,nt,nt,nt,nt,i,nt
CCc1ccc(-c2nc(SCC(=O)NCC3CCCO3)c(-c3ccc(F)cc3)[nH]2)cc1 (stereo not given),nt,nt,nt,i,i,nt
Cc1ccc(N2CN=C(c3ccccc3)NC2=S)cc1,15µM,?,i,9.5µM,i,?
c1ccc2c(-c3cn4ccccc4n3)c[nH]c2c1,i,3.55µM,i,12µM,14.1µM,?
COc1ccc(NC(=O)C2CCCN(c3nnc(C)c4c(C)n(-c5ccccc5)nc34)C2)cc1Cl (stereo not given),nt,nt,nt,i,nt,nt
O=C(Nc1cc(-c2ccccc2)cs1)c1ccco1,16µM,3.5µM,nt,7.6µM,nt,?
Cc1cc(NC(=O)c2ccco2)sc1C,?,2µM,nt,5.4µM,nt,2µM
CC(=O)c1c(C)[nH]c(C(=O)Nc2ccc(C)c(C)c2)c1C,10µM,1.4µM,i,11µM,nt,?
Cc1cc2nc(SCC(=O)Nc3ccccc3C(=O)O)[nH]c2cc1C,?,i,i,11µM,i,i
O=C(c1cccc(-c2nnc(-c3ccccc3)o2)c1)N1CCCCC1,?,?,i,17µM,14µM,?
COc1ccc(C(=O)Nc2cc(Cl)ccc2OC(=O)c2ccc(OC)cc2)cc1,?,?,i,?,i,3.5µM
CCN(c1ccc(NC(=O)COC(=O)c2ccc3ccccc3n2)cc1)C(C)C,i,i,i,15µM,i,i
O=C(/C=C/c1ccc(O)cc1)c1ccc(O)cc1O,?,i,i,10.7µM,i,i
O=[N+]([O-])c1ccc2nc(-c3ccncc3)[nH]c2c1,?,i,nt,17µM,nt,?
CCOC(=O)CN1C(=O)S/C(=C/c2ccc(C)o2)C1=O,i,i,nt,i,nt,i
CC(C)OC(=O)Nc1ccc(-c2ccc(NC(=O)OC(C)C)cc2Cl)c(Cl)c1,i,i,nt,i,nt,i
O=C(/C=C/c1ccc(Br)cc1)c1ccco1,?,i,i,3.4µM,i[1.84 µM],i
COC(=O)C1C(=O)c2c([nH]c(C(=O)OCC3CCCO3)c2C)CC1C (stereo not given),9.2µM,?,i,8.5µM,?,i
C=Cc1c(C)/c2[n-]/c1=C\c1[n-]c(c(CC)c1C)/C=c1\[n-]c3c(c1C)C(=O)C(C(=O)[O-])C=3c1[n-]c(c(C)c1CCC(=O)[O-])\C=2.[Cu].[Na+].[Na+] (stereo not given),nt,nt,i,nt,i,nt
Cn1c(=O)c2c(-c3ccc(Cl)cc3)ccnc2n(C)c1=O,nt,nt,nt,i,i,nt
